Records with an inconclusive call do not appear. Active and inactive are the calls of the source. The calls were made as follows, unless noted: active = hit-call score of the fitted dose curve at least 0.9, where 1 is the maximum; inconclusive = response in the unintended direction; inactive = score below 0.9.
Assays:
[1] = ATG_NRF2_ARE_CIS: Attagene CIS-FACTORIAL HepG2 Assay for human Nuclear Factor Erythroid 2 Related Factor 2 (NFR2) response to Antioxidant Response Elements (ARE) (AID 2282992; active = hit-call score of the fitted dose curve at least 0.9, where 1 is the maximum; inactive = score below 0.9;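 as to AC50: reporter mRNA level measured by RT-PCR and capillary electrophoresis fluorescence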); conditions: HepG2 Attagene ARE/NRF2 reporter, transcription factor activity; actives raise or lower the signal
Outline: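 Endogenous transcription factor activity in human liver HepG2 cells is tracked via a cis-element-driven reporter within a multiplexed set. mRNA induction is read by RT-PCR and capillary electrophoresis after 24 h, with DMSO as baseline.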

[2] = ATG_Oct_MLP_CIS: Attagene CIS-FACTORIAL HepG2 Assay for human Octamer-Binding Transcription Factor (Oct) (AID 2282993; active = hit-call score of the fitted dose curve at least 0.9, where 1 is the maximum; inactive = score below 0.9); conditions: HepG2 Attagene cis-factorial Oct reporter, mRNA; actives raise or lower the signal
Outline: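 HepG2 cells transiently transfected with cis-promoter-driven multiplexed reporter transcription units, dosed for 24 h. Reporter mRNA quantified by RT-PCR, fluorescent labelling, HpaI digestion and capillary electrophoresis; bidirectional fits versus DMSO baseline.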

[3] = target: Cellular tumor antigen p53 (Homo sapiens) (UniProt P04637); test: ATG_p53_CIS: Attagene CIS-FACTORIAL HepG2 Assay for human p53 Transcription Factor (AID 2282994; active = hit-call score of the fitted dose curve at least 0.9, where 1 is the maximum; inactive = score below 0.9); conditions: HepG2 p53 cis-element reporter, Attagene mRNA; actives raise or lower the signal
Outline: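 Steps: transfect HepG2 with multiplexed cis reporter constructs; dose chemicals 24 h; extract RNA, reverse-transcribe, PCR-amplify reporter sequences; FAM-label, HpaI-digest, resolve fragments by CE. Activity fitted both directions relative to DMSO.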

[4] = target: human Retinoic Acid Receptor beta (RARb), RARB (gene 5915) (UniProt P10826); test: ATG_RARb_TRANS: Attagene TRANS-FACTORIAL HepG2 Assay for human Retinoic Acid Receptor beta (AID 2283004)
Outline: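 Induction of reporter mRNA from a chimeric RARb-Gal4 construct was measured by RT-PCR, FAM labelling, HpaI digestion and capillary electrophoresis. Measurements followed 24 h compound treatment of transiently transfected human HepG2 liver cells, with DMSO as baseline.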

[5] = target: Peroxisome proliferator-activated receptor gamma (Homo sapiens) (UniProt P37231); test: ATG_PPARg_TRANS: Attagene TRANS-FACTORIAL HepG2 Assay for human Peroxisome Proliferator-activated Receptor-gamma (PPARg) (AID 2283007)
Outline: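 Read-out: reporter mRNA induction, detected by fluorescence after RT-PCR and capillary electrophoresis. Transiently transfected human HepG2 liver cells carrying a chimeric NR-Gal4 construct were dosed for 24 h; activity was fitted upward relative to DMSO.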

[6] = target: Nuclear receptor subfamily 1 group I member 2 (Homo sapiens) (UniProt O75469); test: ATG_PXR_TRANS: Attagene TRANS-FACTORIAL HepG2 Assay for human Pregnane X Receptor (PXR) (AID 2283008)
Outline: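 HepG2 transfected (FuGene 6) with GAL4-UAS reporter units + PXR-Gal4 chimera; dosed 24 h. Total RNA → oligo(dT) RT → PCR → 6-FAM primer extension → HpaI cut → CE. Gain-of-signal vs DMSO.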

[7] = target: human RAR-related Orphan Receptor gamma (RORg), RORC (gene 6097) (UniProt P51449); test: ATG_RORg_TRANS: Attagene TRANS-FACTORIAL HepG2 Assay for human RAR-related Orphan Receptor gamma (RORg) (AID 2283011)
Outline: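 Reporter transcripts from a transfected RORg-GAL4 chimera in HepG2 cells were quantified 24 h after dosing by RT-PCR, 6-FAM labelling, HpaI digestion and capillary electrophoresis; increases over DMSO baseline were fitted.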

[8] = target: Retinoic acid receptor RXR-alpha (Homo sapiens) (UniProt P19793); test: ATG_RXRa_TRANS: Attagene TRANS-FACTORIAL HepG2 Assay for human Retinoid X Receptor alpha (RXRa) (AID 2283012)
Outline: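 Read-out: fluorescent reporter-transcript fragments quantified by capillary electrophoresis after RT-PCR. Transiently transfected HepG2 cells carrying GAL4-UAS reporters and NR-GAL4 chimeras were exposed to chemical for 24 h; activity scored as increase over DMSO.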

[9] = target: human Retinoid X Receptor beta (RXRb), RXRB (gene 6257) (UniProt P28702); test: ATG_RXRb_TRANS: Attagene TRANS-FACTORIAL HepG2 Assay for human Retinoid X Receptor beta (RXRb) (AID 2283013)
Outline: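 Read-out: reporter mRNA induction via RT-PCR plus capillary electrophoresis fluorescence, analysed as signal increase relative to DMSO. Cells were human HepG2, transiently transfected with GAL4-UAS reporter constructs and chimeric receptor-Gal4 fusions, dosed for 24 h.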

[10] = target: human Peroxisome Proliferator-activated Receptor alpha (PPARa), PPARA (gene 5465) (UniProt Q07869); test: ATG_PPARa_TRANS: Attagene TRANS-FACTORIAL HepG2 Assay for human Peroxisome Proliferator-activated Receptor alpha (PPARa) (AID 2283001);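 as to AC50: potency for gain of reporter signal over DMSO so agonist or activator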
Outline: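 Transfected HepG2 cells treated with test chemical for 24 h. RNA isolated, reverse-transcribed with oligo(dT), PCR-amplified, FAM-labelled and HpaI-digested. Fragments sized by capillary electrophoresis; gain-of-signal fit relative to DMSO.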

[11] = target: human Peroxisome Proliferator-activated Receptor delta (PPARd), PPARD (gene 5467) (UniProt Q03181); test: ATG_PPARd_TRANS: Attagene TRANS-FACTORIAL HepG2 Assay for human Peroxisome Proliferator-activated Receptor delta (PPARd) (AID 2283002)
Outline: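 Cell-based TRANS reporter: HepG2, transient MRTU transfection, 24 h exposure. Readout = reporter mRNA (RT-PCR/CE, 6-FAM). Gain-of-signal fit vs DMSO control.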

[12] = target: Retinoic acid receptor alpha (Homo sapiens) (UniProt P10276); test: ATG_RARa_TRANS: Attagene TRANS-FACTORIAL HepG2 Assay for human Retinoic Acid Receptor alpha (RARa) (AID 2283005)
Outline: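 Reporter transcripts, measured by RT-PCR with fluorescent labeling and capillary electrophoresis after 24 h dosing, reflect activity of an exogenous human RARa–GAL4 fusion in transiently transfected HepG2. Fitted for increase relative to DMSO.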

[13] = target: human Retinoic Acid Receptor gamma (RARg), RARG (gene 5916) (UniProt P13631); test: ATG_RARg_TRANS: Attagene TRANS-FACTORIAL HepG2 Assay for human Retinoic Acid Receptor gamma (RARg) (AID 2283009)
Outline: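 Readout: reporter transcript levels via RT-PCR, 6-FAM primer-extension labelling, HpaI digestion and capillary electrophoresis. Cells: HepG2 carrying transfected RARg-GAL4 chimera plus UAS reporter set. Dosing 24 h; DMSO negative control.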

[14] = target: human RAR-related Orphan Receptor beta (RORb), RORB (gene 6096) (UniProt Q92753); test: ATG_RORb_TRANS: Attagene TRANS-FACTORIAL HepG2 Assay for human RAR-related Orphan Receptor beta (RORb) (AID 2283010)
Outline: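 HepG2, transient MRTU transfection (GAL4-UAS reporters, exogenous NR-Gal4 chimeras); 24 h compound exposure; total RNA → RT-PCR → 6-FAM primer extension → HpaI digest → CE fluorescence. Positive direction vs DMSO baseline.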

[15] = BSK_3C_TissueFactor: BioMAP Diversity Plus: 3C Assay for Tissue Factor Biomarker Activity (AID 2282997; active = hit-call score of the fitted dose curve at least 0.9, where 1 is the maximum; inactive = score below 0.9); conditions: BioMAP 3C HUVEC, tissue factor biomarker readout; actives raise or lower the signal
Outline: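 Tissue factor on primary human umbilical vein endothelium was read by ELISA 24 h after dosing, gain or loss relative to DMSO. Cytotoxicity ran alongside via SRB (0.1%, TCA-fixed, 560 nm).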

[16] = BSK_3C_VCAM1: BioMAP Diversity Plus: 3C Assay for Vascular cell adhesion molecule 1 (VCAM1) Biomarker Activity (AID 2282999; active = hit-call score of the fitted dose curve at least 0.9, where 1 is the maximum; inactive = score below 0.9); conditions: BioMAP 3C HUVEC, VCAM1 ELISA, cytokine-stimulated; actives raise or lower the signal
Outline: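 Activity fitted in both directions relative to DMSO, with ELISA measurement of the surface marker on primary HUVEC (3C) at 24 h post-treatment; parallel SRB staining (0.1% SRB, TCA-fixed, 560 nm) flagged overt cytotoxicity.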

[17] = BSK_4H_Eotaxin3: BioMAP Diversity Plus: 4H Assay for Eotaxin 3 Biomarker Activity (AID 2283000; active = hit-call score of the fitted dose curve at least 0.9, where 1 is the maximum; inactive = score below 0.9;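 also: CCL26 protein level quantified by ELISA in parallel with SRB cytotoxicity check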); conditions: primary human endothelial cells (HUVEC); actives raise or lower the signal
Outline: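 Human umbilical vein endothelial cells (BSK_4H system) dosed with test chemical; Eotaxin-3 (CCL26) measured by ELISA 24 h after dosing. Bidirectional curve fitting relative to DMSO negative control as baseline.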

[18] = read-out: Intercellular Adhesion Molecule 1 (ICAM1), ICAM1 (gene 3383); test: BSK_3C_ICAM1: BioMAP Diversity Plus: 3C Assay for Intercellular Adhesion Molecule 1 (ICAM1) Biomarker Activity (AID 2283003; active = hit-call score of the fitted dose curve at least 0.9, where 1 is the maximum; inactive = score below 0.9); conditions: primary human endothelial cells (HUVEC); actives raise or lower the signal
Outline: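 ELISA read-out of ICAM-1; HUVEC (primary human), 3C system, 24 h post-dosing; bidirectional fit vs DMSO baseline.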

[19] = BSK_3C_Proliferation: Cell Proliferation Assessment in the BioMAP Diversity Plus: 3C Assay (AID 2283006; active = hit-call score of the fitted dose curve at least 0.9, where 1 is the maximum; inactive = score below 0.9); conditions: primary human endothelial cells (HUVEC)
Outline: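 HUVEC, sub-confluent; 48 h chemical exposure; 10% TCA fix, 0.1% SRB stain, A560 total protein. Gain or loss of signal fitted both directions vs DMSO control.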

Measured: AC50

human Retinoic Acid Receptor gamma (RARg), RARG (gene 5916), sequence (P13631 whole entry, looked up, the tested form may be a part): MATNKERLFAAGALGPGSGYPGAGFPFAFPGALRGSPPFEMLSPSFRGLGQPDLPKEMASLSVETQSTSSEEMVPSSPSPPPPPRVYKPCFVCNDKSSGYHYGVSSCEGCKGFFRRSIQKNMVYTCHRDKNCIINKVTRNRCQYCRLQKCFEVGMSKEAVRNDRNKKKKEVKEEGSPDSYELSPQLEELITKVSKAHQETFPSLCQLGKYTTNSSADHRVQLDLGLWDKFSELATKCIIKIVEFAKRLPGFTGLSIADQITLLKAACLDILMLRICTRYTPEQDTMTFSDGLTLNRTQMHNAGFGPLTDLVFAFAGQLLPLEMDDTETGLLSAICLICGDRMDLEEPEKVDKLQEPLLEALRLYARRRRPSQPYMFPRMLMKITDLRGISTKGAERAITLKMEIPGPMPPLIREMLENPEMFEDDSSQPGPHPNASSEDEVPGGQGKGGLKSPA
Peroxisome proliferator-activated receptor gamma (Homo sapiens), sequence (P37231 whole entry, looked up, the tested form may be a part): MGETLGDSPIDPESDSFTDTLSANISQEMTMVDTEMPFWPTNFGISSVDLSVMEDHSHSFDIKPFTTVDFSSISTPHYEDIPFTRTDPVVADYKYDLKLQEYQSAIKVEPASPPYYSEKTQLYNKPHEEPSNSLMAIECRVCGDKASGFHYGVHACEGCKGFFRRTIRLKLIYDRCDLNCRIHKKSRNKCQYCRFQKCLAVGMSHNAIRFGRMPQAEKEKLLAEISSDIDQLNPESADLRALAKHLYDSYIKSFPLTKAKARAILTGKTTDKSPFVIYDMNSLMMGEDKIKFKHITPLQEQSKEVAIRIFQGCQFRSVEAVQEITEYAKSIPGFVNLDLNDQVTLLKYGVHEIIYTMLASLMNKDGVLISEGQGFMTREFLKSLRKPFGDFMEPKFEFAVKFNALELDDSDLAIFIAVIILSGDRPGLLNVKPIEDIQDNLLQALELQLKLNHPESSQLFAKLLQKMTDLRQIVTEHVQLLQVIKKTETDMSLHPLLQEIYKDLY
human RAR-related Orphan Receptor beta (RORb), RORB (gene 6096), sequence (Q92753 whole entry, looked up, the tested form may be a part): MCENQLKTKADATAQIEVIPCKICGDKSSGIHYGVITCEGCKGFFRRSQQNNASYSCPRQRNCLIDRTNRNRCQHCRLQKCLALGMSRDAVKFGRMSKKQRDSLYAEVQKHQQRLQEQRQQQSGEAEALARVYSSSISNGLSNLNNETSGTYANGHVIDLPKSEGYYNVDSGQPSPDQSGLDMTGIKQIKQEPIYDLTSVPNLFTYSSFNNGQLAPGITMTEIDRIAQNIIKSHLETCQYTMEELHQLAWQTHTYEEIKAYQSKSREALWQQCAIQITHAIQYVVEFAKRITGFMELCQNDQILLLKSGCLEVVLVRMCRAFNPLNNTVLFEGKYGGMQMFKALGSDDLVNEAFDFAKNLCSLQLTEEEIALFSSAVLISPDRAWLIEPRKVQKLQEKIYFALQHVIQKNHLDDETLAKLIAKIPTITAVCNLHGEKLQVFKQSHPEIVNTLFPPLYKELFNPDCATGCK
Retinoic acid receptor RXR-alpha (Homo sapiens), sequence (P19793 whole entry, looked up, the tested form may be a part): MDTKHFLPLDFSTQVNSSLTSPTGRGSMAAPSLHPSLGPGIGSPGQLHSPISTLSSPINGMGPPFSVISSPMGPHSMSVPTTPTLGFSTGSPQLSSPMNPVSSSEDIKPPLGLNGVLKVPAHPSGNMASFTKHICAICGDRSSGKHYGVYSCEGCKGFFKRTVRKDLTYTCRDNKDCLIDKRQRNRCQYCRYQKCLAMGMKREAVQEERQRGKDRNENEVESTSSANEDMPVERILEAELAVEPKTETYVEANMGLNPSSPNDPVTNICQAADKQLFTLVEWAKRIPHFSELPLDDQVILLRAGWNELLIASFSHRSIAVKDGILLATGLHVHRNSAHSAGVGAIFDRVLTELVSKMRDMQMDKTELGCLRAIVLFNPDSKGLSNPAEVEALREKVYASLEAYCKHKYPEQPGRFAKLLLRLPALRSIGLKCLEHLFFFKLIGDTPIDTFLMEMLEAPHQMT
human Retinoic Acid Receptor beta (RARb), RARB (gene 5915), sequence (P10826 whole entry, looked up, the tested form may be a part): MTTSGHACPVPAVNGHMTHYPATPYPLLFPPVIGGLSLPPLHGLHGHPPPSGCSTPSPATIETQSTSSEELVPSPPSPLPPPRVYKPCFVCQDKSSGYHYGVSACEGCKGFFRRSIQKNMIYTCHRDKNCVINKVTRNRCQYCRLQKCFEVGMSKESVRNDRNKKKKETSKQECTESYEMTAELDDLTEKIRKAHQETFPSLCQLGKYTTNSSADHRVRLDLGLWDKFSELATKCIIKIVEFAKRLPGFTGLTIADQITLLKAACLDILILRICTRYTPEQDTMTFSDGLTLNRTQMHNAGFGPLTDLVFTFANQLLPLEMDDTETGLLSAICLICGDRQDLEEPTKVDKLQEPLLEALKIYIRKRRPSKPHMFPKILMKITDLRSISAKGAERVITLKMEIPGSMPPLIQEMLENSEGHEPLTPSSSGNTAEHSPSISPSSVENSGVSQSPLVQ
human Peroxisome Proliferator-activated Receptor alpha (PPARa), PPARA (gene 5465), sequence (Q07869 whole entry, looked up, the tested form may be a part): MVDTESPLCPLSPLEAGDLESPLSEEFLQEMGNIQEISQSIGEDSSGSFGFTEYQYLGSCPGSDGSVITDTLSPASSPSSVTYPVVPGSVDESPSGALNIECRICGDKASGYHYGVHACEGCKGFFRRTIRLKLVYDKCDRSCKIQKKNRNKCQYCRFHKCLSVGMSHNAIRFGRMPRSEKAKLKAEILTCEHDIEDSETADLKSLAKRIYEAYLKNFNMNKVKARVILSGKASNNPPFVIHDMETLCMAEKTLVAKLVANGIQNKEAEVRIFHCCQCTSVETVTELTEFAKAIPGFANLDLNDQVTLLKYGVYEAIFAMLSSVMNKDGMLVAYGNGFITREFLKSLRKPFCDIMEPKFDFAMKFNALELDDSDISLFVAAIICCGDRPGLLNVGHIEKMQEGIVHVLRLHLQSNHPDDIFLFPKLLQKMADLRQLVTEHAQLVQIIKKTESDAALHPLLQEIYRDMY
Nuclear receptor subfamily 1 group I member 2 (Homo sapiens), sequence (O75469 whole entry, looked up, the tested form may be a part): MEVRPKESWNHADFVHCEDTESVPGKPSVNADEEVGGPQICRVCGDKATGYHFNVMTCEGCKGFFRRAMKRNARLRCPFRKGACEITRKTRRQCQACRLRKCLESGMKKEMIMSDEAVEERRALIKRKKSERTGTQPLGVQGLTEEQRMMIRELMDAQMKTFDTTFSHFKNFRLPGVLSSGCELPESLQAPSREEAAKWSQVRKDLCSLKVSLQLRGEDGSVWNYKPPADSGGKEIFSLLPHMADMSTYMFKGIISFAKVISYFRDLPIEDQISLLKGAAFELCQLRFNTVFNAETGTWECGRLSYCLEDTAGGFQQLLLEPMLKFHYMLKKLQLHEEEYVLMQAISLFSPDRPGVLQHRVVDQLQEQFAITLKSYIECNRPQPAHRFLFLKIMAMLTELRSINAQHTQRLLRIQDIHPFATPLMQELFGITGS
human RAR-related Orphan Receptor gamma (RORg), RORC (gene 6097), sequence (P51449 whole entry, looked up, the tested form may be a part): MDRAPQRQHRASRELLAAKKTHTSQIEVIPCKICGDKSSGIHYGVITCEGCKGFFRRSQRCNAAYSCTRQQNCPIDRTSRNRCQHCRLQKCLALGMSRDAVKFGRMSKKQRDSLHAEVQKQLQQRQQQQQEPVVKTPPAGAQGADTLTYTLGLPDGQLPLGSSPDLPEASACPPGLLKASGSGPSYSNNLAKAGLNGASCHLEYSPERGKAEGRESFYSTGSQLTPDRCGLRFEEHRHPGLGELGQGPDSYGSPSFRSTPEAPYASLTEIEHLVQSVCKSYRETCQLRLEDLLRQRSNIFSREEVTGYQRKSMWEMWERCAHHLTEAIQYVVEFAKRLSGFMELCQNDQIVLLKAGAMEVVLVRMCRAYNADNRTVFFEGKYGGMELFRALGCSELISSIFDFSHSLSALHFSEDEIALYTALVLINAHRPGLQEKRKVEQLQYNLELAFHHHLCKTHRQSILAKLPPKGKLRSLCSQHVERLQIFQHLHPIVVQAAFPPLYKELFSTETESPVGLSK
human Retinoid X Receptor beta (RXRb), RXRB (gene 6257), sequence (P28702 whole entry, looked up, the tested form may be a part): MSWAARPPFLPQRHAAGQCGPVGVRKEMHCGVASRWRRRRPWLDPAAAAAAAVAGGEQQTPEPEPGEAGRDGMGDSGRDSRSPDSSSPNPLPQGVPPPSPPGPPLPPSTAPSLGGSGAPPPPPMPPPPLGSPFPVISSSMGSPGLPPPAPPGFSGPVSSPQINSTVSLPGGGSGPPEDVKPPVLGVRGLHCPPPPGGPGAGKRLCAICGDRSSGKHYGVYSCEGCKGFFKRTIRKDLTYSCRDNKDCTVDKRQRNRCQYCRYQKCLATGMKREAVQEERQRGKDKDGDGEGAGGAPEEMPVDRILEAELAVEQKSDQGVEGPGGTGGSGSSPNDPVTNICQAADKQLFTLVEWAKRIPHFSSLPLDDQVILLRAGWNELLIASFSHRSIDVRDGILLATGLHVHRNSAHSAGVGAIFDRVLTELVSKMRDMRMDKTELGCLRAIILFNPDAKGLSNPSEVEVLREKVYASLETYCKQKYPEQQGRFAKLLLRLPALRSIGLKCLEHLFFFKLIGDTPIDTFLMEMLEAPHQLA
human Peroxisome Proliferator-activated Receptor delta (PPARd), PPARD (gene 5467), sequence (Q03181 whole entry, looked up): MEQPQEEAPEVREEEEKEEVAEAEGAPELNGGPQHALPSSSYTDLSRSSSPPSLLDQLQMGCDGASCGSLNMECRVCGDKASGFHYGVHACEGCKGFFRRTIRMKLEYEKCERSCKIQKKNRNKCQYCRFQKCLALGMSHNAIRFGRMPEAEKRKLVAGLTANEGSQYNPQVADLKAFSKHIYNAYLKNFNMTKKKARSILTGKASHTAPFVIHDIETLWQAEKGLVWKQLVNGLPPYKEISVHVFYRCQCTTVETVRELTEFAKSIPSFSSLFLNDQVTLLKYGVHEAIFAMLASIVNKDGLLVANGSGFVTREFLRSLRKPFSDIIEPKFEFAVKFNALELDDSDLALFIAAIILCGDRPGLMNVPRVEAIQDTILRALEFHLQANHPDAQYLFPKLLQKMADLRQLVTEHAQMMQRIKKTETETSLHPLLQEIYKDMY

ClCc1ccccc1CCl
active: [1] 8.19 µM | [2] 21.2 µM | [3] 50.7 µM | [5] 2.49 µM | [8] 57.4 µM
inactive: [4] | [6] | [7] | [9]

CNC(=O)CSP(=O)(OC)OC
inactive: [1] | [2] | [10] | [11] | [5]

CCOCn1c(-c2ccc(Cl)cc2)c(C#N)c(Br)c1C(F)(F)F
active: [2] 1.92 µM | [5] 4.71 µM | [6] 0.561 µM
inactive: [1] | [10] | [11] | [12] | [13] | [8] | [9]

CC1CC(=O)O1 (stereo unspecified)
inactive: [1] | [2] | [11] | [5] | [6] | [7] | [9]

ClCc1ccccc1Cl
active: [1] 12.4 µM | [2] 74.7 µM
inactive: [5] | [14] | [7]

Oc1c(Cl)cc(Cl)cc1Cl
inactive: [2] | [3] | [15] | [16] | [17] | [11] | [18] | [19] | [6] | [7]
active: [10] 15.9 µM

CC(C)(C)c1ccc(CCOc2ncnc3ccccc23)cc1
inactive: [1] | [2] | [10] | [6] | [8] | [9]

O=C(O)COc1cc(Cl)c(Cl)cc1Cl
inactive: [1] | [2] | [15] | [11] | [18] | [19] | [6] | [9]
active: [5] 32.6 µM

CC[N+](CC)(CC)CC
inactive: [1] | [2] | [10] | [5] | [6] | [8] | [9]

CN(C1CCCCC1)C1CCCCC1
active: [1] 61.1 µM
inactive: [2] | [4] | [12] | [5] | [6] | [13]

O=C(N[C@H]1CN2CCC1CC2)c1ccc2c(c1)OCCO2
not listed: [3] | [9] | [10] | [12] | [14] | [16] | [17]
inactive: all other assays above

C[N+](C)(C)Cc1ccccc1
inactive: [1] | [2] | [10] | [5] | [6] | [8]

O=c1[nH]c(=O)n(Cl)c(=O)n1Cl
inactive: [1] | [2] | [10] | [5] | [6] | [14] | [7] | [8] | [9]

C1CCC(C2CCCCC2)CC1
inactive: [2] | [11] | [4] | [6] | [14] | [7] | [8]
active: [1] 23.8 µM | [9] 66.1 µM

C=C(C)C(=O)OCCCCOC(=O)C(=C)C
active: [1] 48.3 µM
inactive: [2] | [6] | [13] | [14] | [8] | [9]

CN(C)CCN(C)C
inactive: [1] | [2] | [10] | [11] | [12] | [6] | [14] | [7] | [9]

CCOC(=O)Cc1ccccc1
inactive: [1] | [2] | [10] | [4] | [14] | [8]

CCCCC(CC)COC(=O)Cl (stereo unspecified)
inactive: [1] | [2] | [4] | [12] | [13] | [9]

CC(C)(C)c1ccccc1O
inactive: [1] | [15] | [10] | [11] | [18] | [19] | [5] | [7]
active: [2] 138 µM | [6] 15.4 µM | [8] 100 µM | [9] 10.6 µM

O=S(=O)(Oc1ccc(Cl)cc1)c1ccc(Cl)cc1
active: [1] 23.1 µM | [5] 27.5 µM | [6] 4.68 µM
inactive: [2] | [11] | [14] | [8]

CN(N=O)c1ccc([N+](=O)[O-])cc1
active: [1] 32.3 µM | [5] 31.9 µM | [6] 19.8 µM
inactive: [2] | [10] | [8] | [9]

Reference: PubChem BioAssay (EPA / NIEHS)
